Test results taken from PubChem BioAssay (NCI).
The panel holds about 83,000 compounds, 20% with a hit somewhere; the sample as a whole holds those more often.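 How to read the values: 0–100, growth inhibition (40 = 60% inhibited); 0, no net growth; -100 to 0, cell death (-40 = 40% of starting cells died; -100 = all dead).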 A number with no mark means an inactive call. Active and inactive are the calls of the source. Rule for the calls: active = growth percent below 10; inactive = the rest.

Experiments:
Assay in all cases: NCI-60 one-dose screen, 48 h (100 = growth as untreated, 0 = no growth, -100 = all killed)
Settings in all cases: 10 µM unless noted
NCI-H23 lung = system: NCI-H23 lung
NCI-H226 lung = system: NCI-H226 lung
NCI-H322M lung = system: NCI-H322M lung
HOP-62 NSCLC = system: HOP-62 NSCLC
NCI-H460 lung = system: NCI-H460 lung
HOP-92 NSCLC = system: HOP-92 NSCLC
NCI-H522 lung = system: NCI-H522 lung
A549/ATCC NSCLC = system: A549/ATCC NSCLC
786-0 renal = system: 786-0 renal
DU-145 prostate = system: DU-145 prostate
K-562 leukemia = system: K-562 leukemia
MALME-3M melanoma = system: MALME-3M melanoma
MDA-MB-231 breast = system: MDA-MB-231 breast
RXF 393 renal = system: RXF 393 renal
SF-268 CNS = system: SF-268 CNS
SF-295 CNS = system: SF-295 CNS
SF-539 CNS = system: SF-539 CNS
UACC-257 melanoma = system: UACC-257 melanoma
M14 melanoma = system: M14 melanoma
COLO 205 colon = system: COLO 205 colon

Compound | growth (NCI-H23 lung) | growth (NCI-H226 lung) | growth (NCI-H322M lung) | growth (HOP-62 NSCLC) | growth (NCI-H460 lung) | growth (HOP-92 NSCLC) | growth (NCI-H522 lung) | growth (A549/ATCC NSCLC) | growth (786-0 renal) | growth (DU-145 prostate) | growth (K-562 leukemia) | growth (MALME-3M melanoma) | growth (MDA-MB-231 breast) | growth (RXF 393 renal) | growth (SF-268 CNS) | growth (SF-295 CNS) | growth (SF-539 CNS) | growth (UACC-257 melanoma) | growth (M14 melanoma) | growth (COLO 205 colon)
CC(C)(C)n1cc(-c2ccnc(NCCCNS(=O)(=O)c3ccc(Cl)cc3)c2)c(-c2cccc(F)c2)n1 | 70.9% | 80.9% | 98.5% | 93% | 59.4% | 73.6% | 84.2% | 61.9% | 71.4% | 87% | 24.8% | 73.8% | 81.6% | 72% | 86.6% | 68.2% | 75% | 93.1% | 77.7% | –
O=C1c2cccc3cccc(c23)C(=O)N1CC#Cc1ccc2c3c(cccc13)C(=O)N(CCN1CCNCC1)C2=O | 73.7% | 102% | 98.6% | 110% | 73.1% | 87.7% | 99.8% | 109% | -2.58% (active) | 99.5% | -15.3% (active) | -45% (active) | 7.95% (active) | 82.9% | 93.8% | 94.1% | 10.2% | 104% | 101% | –
N#Cc1c(-c2ccc(O)cc2)c2c(N)nn(-c3ccccc3)c2[nH]c1=O | 98.9% | 94.5% | 103% | 100% | 110% | 96.6% | 91.3% | 117% | 107% | 109% | 107% | 105% | 97.8% | 113% | 100% | 110% | 95.7% | 109% | 99.4% | –
Nc1ccc(Cl)cn1 | 97.7% | 95% | 104% | 95% | 105% | 87% | 82.9% | 87.7% | 106% | 106% | 107% | 99.7% | 101% | 113% | 100% | 97.3% | 96.4% | – | 105% | –
Nc1nc(Br)nc2c1ncn2C1CC(O)C(CO)O1 (configuration not stated) | 20.2% | 89.6% | 83.6% | 47% | 97.9% | 51.5% | 109% | 51.4% | 62.8% | 52.7% | 79% | 90.2% | 87.2% | – | 73.9% | 94.3% | 77.8% | 87.7% | -0.9% (active) | –
c1cnc2[nH]cc(-c3csc(-c4cn(CCCN5CCCCC5)c5ccccc45)n3)c2c1 | 79.7% | 77% | 83.8% | 54.6% | 10.1% | 35.1% | 79.2% | 58.3% | 56.3% | 67% | -45.4% (active) | -55% (active) | 45% | 52.3% | 58.9% | 88.8% | -48.5% (active) | 92% | -77.8% (active) | –
COc1ccc(/C=C/C(=O)c2ccc([N+](=O)[O-])cc2)cc1 | 104% | 102% | 102% | 104% | 110% | 87.7% | 83.7% | 100% | 94.7% | 109% | 101% | – | 94.5% | 110% | 106% | 114% | 104% | 110% | 106% | –
COc1cc(/C=C/c2cc(/C=C/c3ccc(O)c(OC)c3)n(-c3ccccc3)c(=O)n2)ccc1O | 78.4% | 80.2% | 86.8% | 85.8% | 91% | 78.8% | 68.2% | 90.6% | 85.1% | 86.7% | 53.9% | 90.4% | 61.4% | 68.3% | 72.3% | 88% | 79.5% | 88.9% | 85.7% | –
C#CCC(C)(O)/C=C/C1=C(C)CCCC1(C)C (configuration not stated) | 94.5% | 85.4% | 99.4% | 96.9% | 103% | 84% | 75.5% | 69.8% | 92.6% | 103% | – | 90% | 99.3% | 100% | 95.6% | 95.4% | 102% | 76.4% | 89.4% | 113%
c1csc(-c2nc(-c3cc4ccccc4c(N4CCOCC4)n3)cs2)c1 | 87.8% | 107% | 94.1% | 97.6% | 100% | 116% | – | 95.6% | 96.9% | 113% | 102% | 0.576% (active) | 88.7% | 111% | 91.6% | 101% | 103% | 17.3% | 49.1% | –
Nc1nc2c3ccncc3cc(-c3cccc(Cl)c3)c2c2cnccc12 | 66.8% | 33.1% | 70.4% | 44.1% | 12.9% | 50.3% | – | 28.3% | 21.3% | 40.5% | 17.1% | 57% | 52.8% | 10.4% | 49.5% | 31.4% | 30.1% | 59% | 45.7% | 20.9%
Nc1ccc(Br)cn1 | 104% | 99.9% | 104% | 101% | 106% | 89.4% | – | 103% | 106% | 112% | 117% | – | 99.3% | 108% | 110% | 114% | 99.1% | 106% | 98.6% | 113%
Cn1cc(-c2csc(-c3cn(CCCN4CCCCC4)c4ccccc34)n2)c2cccnc21 | 84% | 52.7% | 82.7% | -84% (active) | -58.7% (active) | 57.8% | – | -14.4% (active) | -87.1% (active) | -52.5% (active) | -70% (active) | -78.6% (active) | -81.4% (active) | -78.6% (active) | -25.6% (active) | 32% | -88.6% (active) | -80.3% (active) | -80.9% (active) | -80% (active)
C=C(C)[C@@H]1CC[C@]2(CN)CC[C@]3(C)[C@H](CC[C@@H]4[C@@](C)(CCCN)[C@H](C(=C)C)CC[C@]43C)[C@@H]12 | 91.1% | 90.6% | 90.2% | 90.6% | 94.7% | 67.4% | – | 82.7% | 81.8% | 94.8% | 1.94% (active) | 80.2% | 92.8% | 79% | 79.9% | 101% | 90.4% | 99.7% | 75.2% | 34.5%
COc1cccc(-c2nn(-c3ccccc3)cc2-c2ccnc(NCCCNS(=O)(=O)c3ccccc3)c2)c1 | 44.3% | 35.1% | 59.3% | 64.3% | 31.8% | 18.9% | – | 35.8% | 43.2% | 52% | 9.59% (active) | 68.7% | 20.6% | 36.4% | 47.1% | 16.8% | 57.5% | – | 29.9% | 17.1%
COC(=O)[C@]12CC[C@@H](C)[C@H](C)[C@@H]1C1=CC[C@@H]3[C@@](C)(CC#N)C4=C(C[C@@]3(C)[C@]1(C)CC2)OC[C@]4(C)C=O | -10.1% (active) | -37% (active) | 10.4% | -23.6% (active) | -57.1% (active) | 2.68% (active) | – | -73.6% (active) | -19.3% (active) | 5.07% (active) | 5.97% (active) | -16.9% (active) | -8.99% (active) | -85.1% (active) | 3.69% (active) | -30.6% (active) | -38.4% (active) | – | -1.53% (active) | -94% (active)
